Hits are enriched below; roughly 2.5% of the tested compounds scored in any of these assays.
ULK1 primary: ULK1 kinase inhibitors, primary screen, biochemical, AlphaScreen | inhibition, % at 5.96 µM | AID 1259251, 2017 | 1.9% of 30,000 active | AlphaScreen Atg13 phosphorylation by ULK1, luminescence; in the data active = inhibition above about 43%;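 also: 0% = median of compound wells and 100% = no enzyme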
ASK1 primary: ASK1 kinase inhibitors, primary screen, biochemical, AlphaScreen. Mitogen-activated protein kinase kinase kinase 5 (Homo sapiens), Q99683. AlphaScreen MKK6 phosphorylation by ASK1, luminescence. inhibition, % at 7.44 µM. 0.99% of 22,000 active. AID 1159602, 2016; in the data active = inhibition above about 35%;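 also: 0% = median of compound wells and 100% = no enzyme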
Target sequence (Q99683 whole entry, looked up): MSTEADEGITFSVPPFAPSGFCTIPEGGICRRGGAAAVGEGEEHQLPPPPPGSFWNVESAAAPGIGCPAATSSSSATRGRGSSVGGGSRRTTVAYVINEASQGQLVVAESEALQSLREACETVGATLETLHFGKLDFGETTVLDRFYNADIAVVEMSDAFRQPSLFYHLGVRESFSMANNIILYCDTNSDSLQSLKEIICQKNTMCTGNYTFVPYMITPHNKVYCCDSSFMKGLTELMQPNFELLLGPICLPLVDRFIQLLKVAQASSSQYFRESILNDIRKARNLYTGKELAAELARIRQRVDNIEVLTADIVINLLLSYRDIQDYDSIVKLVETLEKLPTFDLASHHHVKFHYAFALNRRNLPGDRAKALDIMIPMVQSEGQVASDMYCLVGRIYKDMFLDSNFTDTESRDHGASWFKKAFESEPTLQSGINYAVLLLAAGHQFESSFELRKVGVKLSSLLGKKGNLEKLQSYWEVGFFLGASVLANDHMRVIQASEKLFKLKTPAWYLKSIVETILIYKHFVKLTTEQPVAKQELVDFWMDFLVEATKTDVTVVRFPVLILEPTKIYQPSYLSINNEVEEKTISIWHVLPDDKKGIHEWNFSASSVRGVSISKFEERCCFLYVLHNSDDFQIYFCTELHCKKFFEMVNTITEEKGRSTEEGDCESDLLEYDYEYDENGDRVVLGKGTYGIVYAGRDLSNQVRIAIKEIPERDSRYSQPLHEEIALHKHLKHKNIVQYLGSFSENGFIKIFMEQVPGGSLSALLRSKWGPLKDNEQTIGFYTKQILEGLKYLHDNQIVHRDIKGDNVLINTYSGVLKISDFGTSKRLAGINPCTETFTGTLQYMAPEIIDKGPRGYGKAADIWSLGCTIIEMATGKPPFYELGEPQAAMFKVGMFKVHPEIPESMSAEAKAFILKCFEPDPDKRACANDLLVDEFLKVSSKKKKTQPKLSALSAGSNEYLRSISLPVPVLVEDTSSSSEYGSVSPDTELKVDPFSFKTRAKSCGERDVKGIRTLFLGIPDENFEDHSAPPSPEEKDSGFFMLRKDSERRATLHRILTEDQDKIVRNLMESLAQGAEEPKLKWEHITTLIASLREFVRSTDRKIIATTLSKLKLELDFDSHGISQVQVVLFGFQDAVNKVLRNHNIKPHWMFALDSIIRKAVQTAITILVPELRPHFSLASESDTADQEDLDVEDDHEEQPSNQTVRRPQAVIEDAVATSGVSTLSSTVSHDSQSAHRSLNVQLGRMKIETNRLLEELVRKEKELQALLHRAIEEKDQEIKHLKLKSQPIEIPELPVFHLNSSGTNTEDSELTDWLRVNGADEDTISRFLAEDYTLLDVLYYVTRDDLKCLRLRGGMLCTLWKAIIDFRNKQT
AlphaScreen intf: AlphaScreen signal interference by compounds, dose response, artefact control for ASK1 inhibitor project, biochemical, TruHits beads; 20% of 220 active; signal interference counterscreen; AID 1159604, 2016; shares compounds with ASK1 primary; IC50, µM;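 active = IC50 of 10 µM or lower in the counterscreen; inactive = IC50 above 10 µM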;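 also: loss of AlphaScreen light from TruHits beads alone with no ASK1 enzyme present; potency of signal reduction so a low IC50 flags an assay artifact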
The depositor's hits bear a star; i = inactive; · = not tested or not shown.

SMILES | ULK1 primary | ASK1 primary | AlphaScreen intf
O=C(Nc1ccccc1)C1CCN(c2ccc(Nc3ccccc3)nn2)CC1 | -1 | 1 | ·
COc1cc2nc(NCc3ccc4c(c3)OCO4)nc(Nc3ccc(N4CCOCC4)cc3)c2cc1OC | 0 | 51* | 6.3*
CC(C)n1c(-c2ccc(C(=O)NC3CC3)cc2)nc2c(NC3CC3)ncnc21 | 2 | -5 | ·
c1cc(-n2cnc(N3CCOCC3)n2)ccc1Nc1ncc2ccc(-c3cn[nH]n3)cc2n1 | 59* | 49* | >19
COc1cc2nc(Nc3ccncc3)nc(Nc3ccccc3)c2cc1OC | -2 | 4 | ·
CN(C)c1ccc(C(=C2C=CC(=[N+](C)C)C=C2)c2ccccc2)cc1 | 9 | · | ·
COc1cnc(Nc2ccc(N3CCOCC3)cc2)nc1Nc1ccc(N2CCOCC2)cc1 | 17 | -2 | ·
COc1ccc(CCNc2nc(Nc3ccc(N4CCOCC4)cc3)ncc2C)cc1 | 27 | 40* | >20
O=C1/C(=C\c2cccs2)N2CCC1CC2 | 10 | · | ·
CC(C)n1c(Nc2cccc(N(C)C)c2)nc2c(Nc3ccc(N4CCOCC4)cc3)ncnc21 | 22 | 37* | ·
COc1ccc(-c2cnc(NCC(OC)OC)nc2)cc1 | -9 | · | ·
Cc1ccc(-c2cccc3cnc(Nc4ccc(-n5cnc(-c6ccccn6)n5)cc4)nc23)cn1 | -17 | -20 | ·
COc1ccc(CCNc2nc(Nc3ccc(C(F)(F)F)cc3)nc3c2ncn3Cc2ccc(C(F)(F)F)cc2)cc1 | -17 | 4 | ·
Cc1ncn(-c2ccc(Nc3nccc(-c4ccc(NS(C)(=O)=O)cc4)n3)cc2)n1 | 57* | 6 | ·
Cc1ncn(-c2ccc(Nc3nccc(Nc4cccc(N5CCOCC5)c4)n3)cc2)n1 | 1 | -7 | ·
O=C(Cc1cn(-c2ccc(NCCCN3CCCC3=O)nn2)c2ccccc12)Nc1ccc(Oc2ccccc2)cc1 | -13 | 16 | ·
O=C(NCCN1CCOCC1)c1cccc(Nc2ccc3ncccc3c2)n1 | 1 | -12 | ·
c1cc(-n2cnc3c(Nc4ccc5c(c4)OCO5)nc(N4CCN(Cc5ccc6c(c5)OCO6)CC4)nc32)cs1 | 12 | 36* | >20
COc1ccc(CCNc2nc(Nc3ccc(N4CCOCC4)cc3)nc3c2ncn3-c2ccccc2)cc1 | 12 | 37* | i
Cc1cc(Nc2ccc(N3CCOCC3)cc2)nc(Nc2cccc(N(C)C)c2)n1 | -5 | 41* | >20
CC(C)n1cnc2c(Nc3ccc(N4CCOCC4)cc3)nc(N3CCN(Cc4ccc5c(c4)OCO5)CC3)nc21 | 4 | 41* | i
CS(=O)(=O)c1ccc(N2CCN(CCO)CC2)cc1 | 1 | · | ·
CCN(CC)C(=O)C1CCCN(c2cc(C(=O)Nc3ccccc3)ccn2)C1 (stereo unspecified) | -2 | 6 | ·
Cc1noc(C)c1-c1nc2ncnc(NC3CC3)c2[nH]1 | 0 | -10 | ·
N#Cc1cc(-c2ccnc(Nc3cccc(N)c3)n2)ccc1N1CCCC1 | 41 | 19 | ·
SMILES | ULK1 primary | ASK1 primary | AlphaScreen intf
NC(c1nc2ncc(-c3ccncc3)cc2[nH]1)c1ccc(F)cc1F (stereo unspecified) | 19 | 3 | ·
COc1ccc(N2CCOCC2)cc1Nc1cc(Nc2ccccn2)c(C(F)(F)F)cn1 | 17 | 20 | ·
O=C(Nc1ccc2[nH]ncc2c1)C1CCCNC1 (stereo unspecified) | 38 | 11 | ·
Cc1ncn(-c2ccc(Nc3nccc(-c4cc(F)cc(-c5cn[nH]c5C)c4)n3)cc2)n1 | 6 | 48* | >19
COc1ccc(CCNc2nc(Nc3ccncn3)ncc2C)cc1 | 3 | -3 | ·
COc1ccc(CCNc2nc(Nc3ccc(C(F)(F)F)cc3)nc3c2ncn3-c2ccsc2)cc1 | -1 | 10 | ·
COc1cc(Nc2nc(Nc3cccnc3)nc3nc[nH]c23)cc(OC)c1OC | 23 | -3 | ·
O=C(Nc1ccccc1)c1cc(Nc2ccc(C(F)(F)F)cc2)nc2ccccc12 | -7 | -22 | ·
Cc1ncn(-c2ccc(Nc3nccc(-c4ccc(S(C)(=O)=O)cc4)n3)cc2)n1 | 2 | -12 | ·
c1ccc(OCCNc2nc(N3CCN(Cc4ccc5c(c4)OCO5)CC3)nc3c2ncn3C2CCCCC2)cc1 | 16 | 39* | >20
c1ccc(CN2CCC(Nc3nc(N4CCN(Cc5ccc6c(c5)OCO6)CC4)nc4c3ncn4C3CCCCC3)CC2)cc1 | 9 | 36* | 8.7*
Cc1nc(C)n(-c2ccc(Nc3nccc(-c4cc(F)cc(-c5cn[nH]c5C)c4)n3)cc2)n1 | 0 | 36* | >19
NC(=O)c1nccnc1Nc1ccnc(Nc2ccc(N3CCOCC3)cc2)c1 | 17 | 9 | ·
CCN(CC)C(=O)C1CCCN(c2cc(NCCOc3ccccc3)nc(N)n2)C1 (stereo unspecified) | -32 | 8 | ·
FC(F)(F)c1ccc(Cn2cnc3c(Nc4ccc5c(c4)OCO5)nc(N4CCN(c5ccccn5)CC4)nc32)cc1 | 12 | 51* | >20
Cn1cc(-c2cc(Nc3ccc(N4CCOCC4)cc3)ncc2F)cn1 | 25 | 1 | ·
Cc1cc(-c2ccccc2)nc(Nc2ccc(S(N)(=O)=O)cc2)n1 | -22 | -28 | ·
CC(C)N(CCNc1nc(Nc2ccc3ncccc3c2)nc2nc[nH]c12)C(C)C | 17 | 7 | ·
c1ccc(Nc2cc(-c3ccc(N4CCOCC4)nc3)ncn2)cc1 | -1 | 2 | ·
CCOC(=O)NC(C#N)=C(NCc1ccccc1)NCc1ccccc1 | -8 | · | ·
COc1cc2nc(Nc3nc4ccccc4n3C)nc(Nc3ccc(NC(C)=O)cc3)c2cc1OC | -52 | 72* | 9.7*
CCCCCCCCCCCCCCCCCCO | -2 | · | ·
CNC(=O)c1cccc(Nc2cc(Nc3ccc(N4CCOCC4)cc3OC)ncc2C(F)(F)F)c1 | 18 | 21 | ·
CC(=O)N(CC(O)CN(C(C)=O)c1c(I)c(C(=O)NCC(O)CO)c(I)c(C(=O)NCC(O)CO)c1I)c1c(I)c(C(=O)NCC(O)CO)c(I)c(C(=O)NCC(O)CO)c1I (stereo unspecified) | 17 | · | ·
C=CN1CCCC1=O | 18 | · | ·
SMILES | ULK1 primary | ASK1 primary | AlphaScreen intf
Nc1nc(NCc2cccc(C(F)(F)F)c2)cc(Nc2ccncn2)n1 | 5 | 8 | ·
NC(=O)c1ccc(-c2nc(NCc3cccc(C(F)(F)F)c3)c3ncn(Cc4ccc(C(F)(F)F)cc4)c3n2)cc1 | -6 | 41* | >17
COc1ccc(NC(=O)CN2CCC(C(N)=O)CC2)cc1 | 7 | · | ·
COc1ccc2c(c1)CC(C(=O)Nc1ccc(-c3cn[nH]c3)cc1OCCc1ccccn1)CO2 (stereo unspecified) | -77 | 20 | ·
CC(C)n1cnc2c(NCc3cccc(C(F)(F)F)c3)nc(N3CCN(Cc4ccc5c(c4)OCO5)CC3)nc21 | -16 | 37* | >20
COc1cc2nc(Nc3ccc(N4CCOCC4)cc3)nc(NCCOc3ccccc3)c2cc1OC | -1 | 57* | 5.8*

Screening results (PubChem BioAssay)
